Source: PubChem BioAssay (NCATS)
Inconclusive results are not listed. The source made the active and inactive calls. Calls come from the whole dose curve; as a rule, active = well fitted cell-killing curve with a large enough effect; inconclusive = small, poorly fitted or top-dose-only effect; inactive = flat fitted curve, though single readings scatter.

Legend:
[1] = Cell Viability - LYMP2-008 (AID 980); details: LYMP2-008 lymphoblastoid cell viability, qHTS; series mostly up to 92.2 µM; note: nearly all actives have a fitted effect of over 60% in size
Outline: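 LYMP2-008 lymphoblastoid cells (2500/well) plated 5 h, then treated 24 h at 37 C in complete medium. Viability read as intracellular ATP by CellTiter-Glo luminescence after 30 min at room temperature; AC50 from Hill fits.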

[2] = Cell Viability - LYMP2-010 (AID 981); details: LYMP2-010 lymphoblastoid cell viability, qHTS; series mostly up to 92.2 µM; note: nearly all actives have a fitted effect of over 55% in size
Outline: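 Human lymphoblastoid LYMP2-010 cells (2500/well) treated 24 h at 37 C in complete medium; viability read as intracellular ATP by CellTiter-Glo luminescence. AC50 from Hill fits of concentration-response data; tetraoctylammonium bromide positive control.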

[3] = Cell Viability - LYMP2-012 (AID 982); details: LYMP2-012 lymphoblastoid cell viability qHTS; series mostly up to 92.2 µM;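 note: cellular ATP by luciferase luminescence where a drop means cytotoxicity; cells exposed to compound for one day before reading; nearly all actives have a fitted effect of over 55% in size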
[4] = Cell Viability - LYMP2-014 (AID 983); details: LYMP2-014 lymphoblastoid cells, viability qHTS; series mostly up to 92.2 µM; note: nearly all actives have a fitted effect of over 50% in size
Outline: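 LYMP2-014 human lymphoblastoid cells, 2500/well, treated 24 h at 37 C in complete medium; viability by CellTiter-Glo ATP luminescence after 30 min at room temperature. AC50 from Hill fits of qHTS concentration-response; tetraoctylammonium bromide positive control.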

[5] = Cell Viability - LYMP2-016 (AID 984); details: LYMP2-016 lymphoblastoid cell viability, qHTS; series mostly up to 92.2 µM; note: nearly all actives have a fitted effect of over 55% in size
Outline: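 Acute toxicity in a Coriell human lymphoblastoid line is scored as loss of intracellular ATP over 24 h of treatment in complete medium. CellTiter-Glo signal is fitted across concentrations with the Hill equation to give AC50.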

[6] = Cell Viability - LYMP2-018 (AID 985); details: LYMP2-018 lymphoblastoid cells, viability (qHTS); series mostly up to 92.2 µM;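 note: compound exposure lasted 24 hr at 37 °C; nearly all actives have a fitted effect of over 50% in size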
Outline: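 Human lymphoblastoid LYMP2-018 cells, 2500/well, settled 5 hr at 37 C then exposed to compound 24 hr at 37 C; intracellular ATP measured by CellTiter-Glo luminescence. AC50 from Hill-equation concentration-response fits.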

[7] = Cell Viability - LYMP2-020 (AID 986); details: series mostly up to 92.2 µM; note: nearly all actives have a fitted effect of over 55% in size
Outline: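 Human lymphoblastoid LYMP2-020 cells (2500/well) preincubated 5 h at 37 C, then treated 24 h at 37 C. Viability measured as intracellular ATP by CellTiter-Glo luminescence after 30 min at room temperature; AC50 from Hill fits.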

[8] = Cell Viability - LYMP2-022 (AID 987); details: LYMP2-022 lymphoblastoid cell viability; series mostly up to 92.2 µM; note: nearly all actives have a fitted effect of over 55% in size
Outline: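 LYMP2-022 lymphoblastoid cells (2500/well, complete medium) were treated with compounds for 24 hours at 37 C; intracellular ATP was then read by CellTiter-Glo luminescence after 30 min at room temperature. AC50 values were derived from Hill-equation fits.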

[9] = Cell Viability - LYMP2-024 (AID 988); details: LYMP2-024 lymphoblastoid cell viability; series mostly up to 92.2 µM; note: nearly all actives have a fitted effect of over 60% in size
Outline: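 Human lymphoblastoid LYMP2-024 cells (2500/well) rested 5 hr, then treated with compound for 24 hr at 37 C in complete medium. Viability was measured as intracellular ATP by CellTiter-Glo luminescence. AC50 values came from Hill-equation fits.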

[10] = Cell Viability - LYMP2-026 (AID 989); details: LYMP2-026 lymphoblastoid cell viability, qHTS; series mostly up to 92.2 µM; note: nearly all actives have a fitted effect of over 50% in size
Outline: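 Human lymphoblastoid LYMP2-026 cells, 2500/well, exposed to compound 24 h at 37 C in complete medium. Viability as intracellular ATP by CellTiter-Glo luminescence; AC50 from Hill fits of qHTS concentration-response.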

Measured: outcome

COc1ccc(CCC(=O)c2c(O)cc(O[C@@H]3O[C@H](CO)[C@@H](O)[C@H](O)[C@H]3O[C@@H]3O[C@@H](C)[C@H](O)[C@@H](O)[C@H]3O)cc2O)cc1O
inactive: all assays above

C=C1C[C@]23C[C@@]1(O)CC[C@H]2[C@@]12C=C[C@H](O)[C@@](C)(C(=O)O1)[C@H]2[C@@H]3C(=O)O
inactive: all assays above
